{"source": "paper PMC5540273", "about": "(PLoS ONE, 2017);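 further: KINOMEscan kinase panel screen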", "data": [{"system": "S6K1", "details": "concentration: 1 μM, replicates: in singlicate; n = 1", "units": {"%Inh": "%"}, "values": [{"smiles": "O=C(Nc1n[nH]c2nc(-c3ccco3)c(Br)cc12)C1CCN(Cc2ccccc2)C1.O=C(O)[C@H](O)[C@@H](O)C(=O)O", "note": "(centres unmarked) [SB-742034]", "%Inh": 23}, {"smiles": "Cn1cnc2c(N)ncnc21", "note": "[SKF-97623]", "%Inh": 0}, {"smiles": "COc1ccc(Nc2nccc(-c3ccc(NC(=O)c4cc5cc(F)ccc5[nH]4)cc3)n2)cc1", "note": "[GSK1229496]", "%Inh": 1}, {"smiles": "CNC(=O)c1ccc(C)c(-n2c(C)cc(OCc3ccc(F)cc3F)c(Br)c2=O)c1", "%Inh": 0}, {"smiles": "Nc1nccc(-c2c(-c3ccc(F)cc3)ncn2C2CCN(Cc3ccccc3)CC2)n1", "note": "[SB-219980]", "%Inh": 6}, {"smiles": "Cc1ccc(NC(=O)Nc2ccccc2)cc1-c1ccc(C(=O)Nc2ccncc2)cc1", "note": "[GSK1398471]", "%Inh": 0}, {"smiles": "Fc1ccc(-c2nc[nH]c2-c2ccncc2)cc1", "note": "[SB-217360]", "%Inh": 8}, {"smiles": "CC(C)c1cc(-c2ccc3c(N)n[nH]c3c2)nc(N)n1", "note": "[GSK2250882]", "%Inh": 0}, {"smiles": "Fc1ccc(-c2nc3n(c2-c2ccncc2)CCS3)cc1", "note": "[GI98581]", "%Inh": 33}, {"smiles": "CCc1ccc(-c2ccc3c(c2)-c2n[nH]cc2S(=O)(=O)N3C)cc1", "%Inh": 0}, {"smiles": "COc1ccc(CSc2nnc(-c3ccc4c(c3)CCO4)o2)cc1", "%Inh": 0}, {"smiles": "CSc1ccc(-c2nc3n(c2-c2ccncc2)CCC3)cc1", "note": "[SKF-105561]", "%Inh": 0}, {"smiles": "COc1cccc(NC(=O)Nc2ccc(C)c(-c3ccc(C(=O)Nc4ccncc4)cc3)c2)c1", "note": "[GSK1398474]", "%Inh": 18}, {"smiles": "O=c1cc(N2CCOCC2)nc2n(Cc3cccc(Cl)c3Cl)c3ccccc3n12", "note": "[GSK2299009]", "%Inh": 14}, {"smiles": "COC(=O)c1cccc(NC(=O)NC2CCN(c3ccnc(Nc4ccc(F)cc4)n3)C2)c1", "note": "(centres unmarked) [GSK1379725]", "%Inh": 0}, {"smiles": "O=C(Nc1n[nH]c2nc(-c3cccs3)c(Br)cc12)C1CC1", "note": "[SB-735297]", "%Inh": 22}, {"smiles": "CC(=O)c1c(C)c2cnc(Nc3ccc(N4CCNCC4)cn3)nc2n(C2CCCC2)c1=O", "%Inh": 0}, {"smiles": "CN1c2ccc(-c3ccc(C(N)=O)cc3)cc2-c2[nH]ncc2S1(=O)=O", "%Inh": 0}, {"smiles": "CNc1cc(-c2ccc3c(N)n[nH]c3c2)nc(N)n1", "note": "[GSK2224810]", "%Inh": 0}, {"smiles": "Cn1cncc1C(=O)NC1CCN(c2ccnc(Nc3ccc(F)cc3)n2)C1", "note": "(centres unmarked) [GSK1379717]", "%Inh": 7}, {"smiles": "Cn1cncc1-c1cc2c(Nc3ccc(OCc4ccccc4)cc3)ncnc2cn1", "note": "[GW281179]", "%Inh": 3}, {"smiles": "COc1ccc(-c2coc3ccc(-c4nnc(C)o4)cc23)cc1", "%Inh": 0}, {"smiles": "Cc1ccc(NC(=O)Nc2ccc(Cl)cc2)cc1-c1ccc(C(=O)Nc2ccncc2)cc1", "note": "[GSK1398472]", "%Inh": 8}, {"smiles": "CC(=O)c1c(C)c2cnc(Nc3ccn(C)n3)nc2n(C2CCCC2)c1=O", "%Inh": 0}, {"smiles": "COc1ccc(Nc2nccc(N3CCC(NC(=O)c4cc5ccccc5s4)C3)n2)cc1", "note": "(centres unmarked) [GSK1379738]", "%Inh": 0}, {"smiles": "Cc1nccc(-c2c(-c3ccc(F)cc3)ncn2CCCN2CCOCC2)n1.Cl", "note": "[SB-282975]", "%Inh": 9}, {"smiles": "CC[C@@H]1CO[C@H](C(=O)Nc2ccccc2)CN1c1cc(-c2ccc3c(N)n[nH]c3c2)nc(NC)n1", "note": "[GSK2376236]", "%Inh": 0}, {"smiles": "NS(=O)(=O)c1cccc(N/C=C2\\C(=O)Nc3ccc(S(=O)(=O)Cc4c(Cl)cccc4Cl)cc32)c1", "note": "[GSK398099]", "%Inh": 0}, {"smiles": "Nc1cccc(-c2ccc3c(N)n[nH]c3c2)n1", "note": "[GSK2192730]", "%Inh": 7}, {"smiles": "CCCCc1nn2ncccc2c1-c1ccnc(NC2CC2)n1", "note": "[GW684374]", "%Inh": 0}, {"smiles": "CNc1nc(-c2ccc3c(N)n[nH]c3c2)cc(N2C[C@@H](C(=O)NC3CCCCC3)OC[C@H]2C)n1", "note": "[GSK2375584]", "%Inh": 10}, {"smiles": "COc1cccc(C2=C(Nc3cc(Cl)c(O)c(Cl)c3)C(=O)NC2=O)c1", "note": "[SB-390767]", "%Inh": 20}, {"smiles": "COc1ccc(CSc2nnc(-c3ccc4ncsc4c3)o2)cc1C(F)(F)F", "%Inh": 0}, {"smiles": "Cc1c(Cn2c(C)c(C)n3c(=O)cc(N4CCOCC4)nc23)cccc1C(F)(F)F", "note": "[GSK2328680]", "%Inh": 0}, {"smiles": "CNc1nc(-c2ccc3c(N)n[nH]c3c2)cc(N2C[C@@H](C(=O)Nc3ccccc3)CC[C@H]2C)n1", "note": "[GSK2298859]", "%Inh": 0}, {"smiles": "Cc1ccccc1-c1cc(-c2c[nH]nc2-c2ccccn2)ccn1", "note": "[GW680061]", "%Inh": 2}, {"smiles": "COc1ccc(Nc2nccc(NCCNC(=O)Nc3cc(C)ccc3C)n2)cc1", "note": "[GSK1379899]", "%Inh": 0}]}, {"system": "SBK1", "details": "concentration: 1 μM, replicates: in singlicate; n = 1", "units": {"%Inh": "%"}, "values": [{"smiles": "O=C(Nc1n[nH]c2nc(-c3ccco3)c(Br)cc12)C1CCN(Cc2ccccc2)C1.O=C(O)[C@H](O)[C@@H](O)C(=O)O", "note": "(centres unmarked) [SB-742034]", "%Inh": 19}, {"smiles": "Cn1cnc2c(N)ncnc21", "note": "[SKF-97623]", "%Inh": 0}, {"smiles": "COc1ccc(Nc2nccc(-c3ccc(NC(=O)c4cc5cc(F)ccc5[nH]4)cc3)n2)cc1", "note": "[GSK1229496]", "%Inh": 17}, {"smiles": "CNC(=O)c1ccc(C)c(-n2c(C)cc(OCc3ccc(F)cc3F)c(Br)c2=O)c1", "%Inh": 0}, {"smiles": "Nc1nccc(-c2c(-c3ccc(F)cc3)ncn2C2CCN(Cc3ccccc3)CC2)n1", "note": "[SB-219980]", "%Inh": 35}, {"smiles": "Cc1ccc(NC(=O)Nc2ccccc2)cc1-c1ccc(C(=O)Nc2ccncc2)cc1", "note": "[GSK1398471]", "%Inh": 5}, {"smiles": "Fc1ccc(-c2nc[nH]c2-c2ccncc2)cc1", "note": "[SB-217360]", "%Inh": 0}, {"smiles": "CC(C)c1cc(-c2ccc3c(N)n[nH]c3c2)nc(N)n1", "note": "[GSK2250882]", "%Inh": 16}, {"smiles": "Fc1ccc(-c2nc3n(c2-c2ccncc2)CCS3)cc1", "note": "[GI98581]", "%Inh": 21}, {"smiles": "CCc1ccc(-c2ccc3c(c2)-c2n[nH]cc2S(=O)(=O)N3C)cc1", "%Inh": 0}, {"smiles": "COc1ccc(CSc2nnc(-c3ccc4c(c3)CCO4)o2)cc1", "%Inh": 0}, {"smiles": "CSc1ccc(-c2nc3n(c2-c2ccncc2)CCC3)cc1", "note": "[SKF-105561]", "%Inh": 30}, {"smiles": "COc1cccc(NC(=O)Nc2ccc(C)c(-c3ccc(C(=O)Nc4ccncc4)cc3)c2)c1", "note": "[GSK1398474]", "%Inh": 8}, {"smiles": "O=c1cc(N2CCOCC2)nc2n(Cc3cccc(Cl)c3Cl)c3ccccc3n12", "note": "[GSK2299009]", "%Inh": 28}, {"smiles": "COC(=O)c1cccc(NC(=O)NC2CCN(c3ccnc(Nc4ccc(F)cc4)n3)C2)c1", "note": "(centres unmarked) [GSK1379725]", "%Inh": 17}, {"smiles": "O=C(Nc1n[nH]c2nc(-c3cccs3)c(Br)cc12)C1CC1", "note": "[SB-735297]", "%Inh": 11}, {"smiles": "CC(=O)c1c(C)c2cnc(Nc3ccc(N4CCNCC4)cn3)nc2n(C2CCCC2)c1=O", "%Inh": 0}, {"smiles": "CN1c2ccc(-c3ccc(C(N)=O)cc3)cc2-c2[nH]ncc2S1(=O)=O", "%Inh": 0}, {"smiles": "CNc1cc(-c2ccc3c(N)n[nH]c3c2)nc(N)n1", "note": "[GSK2224810]", "%Inh": 7}, {"smiles": "Cn1cncc1C(=O)NC1CCN(c2ccnc(Nc3ccc(F)cc3)n2)C1", "note": "(centres unmarked) [GSK1379717]", "%Inh": 16}, {"smiles": "Cn1cncc1-c1cc2c(Nc3ccc(OCc4ccccc4)cc3)ncnc2cn1", "note": "[GW281179]", "%Inh": 36}, {"smiles": "COc1ccc(-c2coc3ccc(-c4nnc(C)o4)cc23)cc1", "%Inh": 0}, {"smiles": "Cc1ccc(NC(=O)Nc2ccc(Cl)cc2)cc1-c1ccc(C(=O)Nc2ccncc2)cc1", "note": "[GSK1398472]", "%Inh": 19}, {"smiles": "CC(=O)c1c(C)c2cnc(Nc3ccn(C)n3)nc2n(C2CCCC2)c1=O", "%Inh": 0}, {"smiles": "COc1ccc(Nc2nccc(N3CCC(NC(=O)c4cc5ccccc5s4)C3)n2)cc1", "note": "(centres unmarked) [GSK1379738]", "%Inh": 2}, {"smiles": "Cc1nccc(-c2c(-c3ccc(F)cc3)ncn2CCCN2CCOCC2)n1.Cl", "note": "[SB-282975]", "%Inh": 29}, {"smiles": "CC[C@@H]1CO[C@H](C(=O)Nc2ccccc2)CN1c1cc(-c2ccc3c(N)n[nH]c3c2)nc(NC)n1", "note": "[GSK2376236]", "%Inh": 0}, {"smiles": "NS(=O)(=O)c1cccc(N/C=C2\\C(=O)Nc3ccc(S(=O)(=O)Cc4c(Cl)cccc4Cl)cc32)c1", "note": "[GSK398099]", "%Inh": 21}, {"smiles": "Nc1cccc(-c2ccc3c(N)n[nH]c3c2)n1", "note": "[GSK2192730]", "%Inh": 2}, {"smiles": "CCCCc1nn2ncccc2c1-c1ccnc(NC2CC2)n1", "note": "[GW684374]", "%Inh": 0}, {"smiles": "CNc1nc(-c2ccc3c(N)n[nH]c3c2)cc(N2C[C@@H](C(=O)NC3CCCCC3)OC[C@H]2C)n1", "note": "[GSK2375584]", "%Inh": 0}, {"smiles": "COc1cccc(C2=C(Nc3cc(Cl)c(O)c(Cl)c3)C(=O)NC2=O)c1", "note": "[SB-390767]", "%Inh": 0}, {"smiles": "COc1ccc(CSc2nnc(-c3ccc4ncsc4c3)o2)cc1C(F)(F)F", "%Inh": 0}, {"smiles": "Cc1c(Cn2c(C)c(C)n3c(=O)cc(N4CCOCC4)nc23)cccc1C(F)(F)F", "note": "[GSK2328680]", "%Inh": 22}, {"smiles": "CNc1nc(-c2ccc3c(N)n[nH]c3c2)cc(N2C[C@@H](C(=O)Nc3ccccc3)CC[C@H]2C)n1", "note": "[GSK2298859]", "%Inh": 4}, {"smiles": "Cc1ccccc1-c1cc(-c2c[nH]nc2-c2ccccn2)ccn1", "note": "[GW680061]", "%Inh": 0}, {"smiles": "COc1ccc(Nc2nccc(NCCNC(=O)Nc3cc(C)ccc3C)n2)cc1", "note": "[GSK1379899]", "%Inh": 0}]}]}
